Results filed as inconclusive are left out. Calls of active or inactive are those of the source. Calls come from the whole dose curve; as a rule, active = well fitted curve in the direction sought with a large enough effect; inconclusive = small, poorly fitted or top-dose-only effect, or another doubt; inactive = no such curve, though single readings can be large; an effect the other way counts as inactive or inconclusive.
Experiment: qHTS Screen of the MIPE 4.0 Collection Against Ewings Sarcoma (TC32) (AID 1259256); note: nearly all actives have a fitted effect of over 45% in size; note: potency is the fitted concentration of half-maximal effect;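 for viability (percent of control): 100% = DMSO-treated cells and 0% = medium-only wells without cells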
Details: TC32 Ewing sarcoma viability, CellTiter-Glo, 48 h; series mostly up to 45.8 µM; viability (percent of control): at the top concentration
Procedure, shortened: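 Cells plated in serum-containing RPMI (5% FBS) and treated with compound dilutions for 48 h. Readout luminescent viability; normalization relied on vehicle (no inhibition) and media-only columns (full inhibition).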
With `CNC(=O)c1cc(Oc2ccc(NC(=O)Nc3ccc(Cl)c(C(F)(F)F)c3)c(F)c2)ccn1` the Potency was 20.9 µM (active). With `COc1ccnc(CS(=O)c2nc3ccc(OC(F)F)cc3[nH]2)c1OC` (centres undefined) the “viability (percent of control)” value was 105% (inactive). In the case of `CN1N=C(N)c2cn([C@@H]3O[C@H](COP(=O)(O)O)[C@@H](O)[C@@H]3O)c3ncnc1c23`, the Potency is reported as 2.64 µM (active). With `NC(=O)c1ccc(N(C(N)=O)c2c(F)cccc2F)nc1-c1ccc(F)cc1F` the “viability (percent of control)” value was 117% (inactive). With `COc1ccc(Cn2ccc3ccc(C(=O)NO)cc32)cc1` the Potency was 11.8 µM (active). With `CCOC(=O)c1c(CSc2ccccc2)n(C)c2cc(Br)c(O)c(CN(C)C)c12` the Potency was 13.2 µM (active). For `CC(C)C[C@H](NC(=O)c1cc2ccccc2s1)C(=O)N1CCN(C(=O)[C@H](CO)NS(=O)(=O)c2ccc(Cl)cc2Cl)CC1`, the Potency was 23.5 µM (active). With `CN(C)S(=O)(=O)c1ccc2c(c1)C(=Cc1cc3c([nH]1)CCCC3)C(=O)N2` the Potency was 3.72 µM (active). With `CON(C)C(=O)N1N=C(c2cc(F)ccc2F)S[C@]1(CCCN)c1ccccc1` the “viability (percent of control)” value was 112% (inactive). For `O=c1cc(-c2ccc(O)c(O)c2)oc2cc(O)cc(O)c12`, the “viability (percent of control)” value was 122% (inactive). With `CCN1CCC(n2cc(CNc3cc(Cl)c4ncc(C#N)c(Nc5ccc(F)c(Cl)c5)c4c3)nn2)CC1` the Potency was 18.7 µM (active). In the case of `COc1c(C)c2c(c(O)c1CC=C(C)CCC(=O)OCCN1CCOCC1)C(=O)OC2`, the Potency is reported as 1.32 µM (active). For `CCN(CC)CCCCNc1nc2cc(Cl)c(Cl)cc2nc1-c1ccc(-c2cccs2)s1`, the Potency was 18.7 µM (active). In the case of `C[C@@H]1[C@H](C)CC[C@]2(C(=O)O)CC[C@]3(C)C(=CC[C@@H]4[C@@]5(C)CC[C@H](O)C(C)(C)[C@H]5CC[C@]43C)[C@@H]12`, the Potency is reported as 1.52 µM (active). With `CCC(=O)N1CCN(c2ccc(-n3c(=O)ccc4cnc5ccc(-c6cnc7ccccc7c6)cc5c43)cc2C(F)(F)F)CC1` the Potency was 0.0105 µM (active). With `O=C(c1ccc(C=Cc2n[nH]c3ccccc23)cc1)N1CCNCC1` the Potency was 0.743 µM (active). In the case of `CCCCCCOC(=O)N=C(N)c1ccc(NCc2nc3cc(C(=O)N(CCC(=O)OCC)c4ccccn4)ccc3n2C)cc1`, the Potency is reported as 7.43 µM (active). For `O=C(C=Cc1ccc(O)cc1)c1ccc(O)cc1O`, the Potency was 16.6 µM (active). With `CC(C)n1c(C=C[C@H](O)C[C@H](O)CC(=O)O)c(-c2ccc(F)cc2)c2ccccc21` the Potency was 2.35 µM (active). For `c1ccc(-c2oc3ncnc(NC[C@@H]4CCCO4)c3c2-c2ccccc2)cc1`, the Potency was 20.9 µM (active). In the case of `NC(=O)c1nnn(Cc2cc(Cl)c(C(=O)c3ccc(Cl)cc3)c(Cl)c2)c1N`, the Potency is reported as 20.9 µM (active). For `O=C(Nc1ccc(OC(F)(F)F)cc1)c1sccc1NCc1ccnc2ccccc12`, the Potency was 18.7 µM (active). With `N[C@@H](CC(=O)N1CCn2c(nnc2C(F)(F)F)C1)Cc1cc(F)c(F)cc1F` the Potency was 23.5 µM (active). With `Cc1ccc(NC(=O)c2ccc(CN3CCN(C)CC3)cc2)cc1Nc1nc(-c2cccnc2)cs1` the Potency was 26.4 µM (active). In the case of `COc1nccc(-c2c(-c3ccc(F)cc3)ncn2C2CCNCC2)n1`, the Potency is reported as 16.6 µM (active). With `C[C@@H](O[C@H]1OCCN(Cc2n[nH]c(=O)[nH]2)[C@@H]1c1ccc(F)cc1)c1cc(C(F)(F)F)cc(C(F)(F)F)c1` the Potency was 16.6 µM (active). With `N=C1SC(=Cc2ccc(-c3ccc4c(c3)C(=O)NC4=O)o2)C(=O)N1c1ccc(Br)cc1` the Potency was 18.7 µM (active). With `O=C(O)Cc1cccc(OCCCN(Cc2cccc(C(F)(F)F)c2Cl)CC(c2ccccc2)c2ccccc2)c1` the Potency was 20.9 µM (active).

Experiment: Identifying Small Molecule Inhibitors of Pancreatic Cancer Stem Cells (SN12C, Adherent) (AID 1259358);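 note: cell survival measured after 48 h of compound exposure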; note: potency is the fitted concentration of half-maximal effect
Details: viability/growth inhibition; series mostly up to 46.1 µM; viability (percent of control): at the top concentration
Procedure, shortened: (§1)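 Pre-formed 14-day tumor spheroids or adherent cells dosed and incubated 48 h, 37C, 5% CO2. Viability assessed by CellTiter-Glo.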
With `NC(=O)c1ccc(N(C(N)=O)c2c(F)cccc2F)nc1-c1ccc(F)cc1F` the “viability (percent of control)” value was 91.2% (inactive). In the case of `CCC(=O)N1CCN(c2ccc(-n3c(=O)ccc4cnc5ccc(-c6cnc7ccccc7c6)cc5c43)cc2C(F)(F)F)CC1`, the Potency is reported as 0.0372 µM (active). For `Cc1ccc(NC(=O)c2ccc(CN3CCN(C)CC3)cc2)cc1Nc1nc(-c2cccnc2)cs1`, the “viability (percent of control)” value was 101% (inactive). In the case of `C[C@@H](O[C@H]1OCCN(Cc2n[nH]c(=O)[nH]2)[C@@H]1c1ccc(F)cc1)c1cc(C(F)(F)F)cc(C(F)(F)F)c1`, the Potency is reported as 18.7 µM (active). In the case of `O=C(O)Cc1cccc(OCCCN(Cc2cccc(C(F)(F)F)c2Cl)CC(c2ccccc2)c2ccccc2)c1`, the “viability (percent of control)” value is reported as 104% (inactive).

Experiment: Identifying Small Molecule Inhibitors of Pancreatic Cancer Stem Cells (A278, Adherent) (AID 1259361);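 note: viability read after 48 h compound exposure; nearly all actives have a fitted effect of over 35% in size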;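 for viability (% of control): 100% = DMSO-treated cells and 0% = cell-free media-only wells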
Details: series mostly up to 46.1 µM; viability (% of control): at the top concentration
Procedure, shortened: as §1
For `CNC(=O)c1cc(Oc2ccc(NC(=O)Nc3ccc(Cl)c(C(F)(F)F)c3)c(F)c2)ccn1`, the IC50 (viability decrease) was 16.6 µM (active). For `NC(=O)c1ccc(N(C(N)=O)c2c(F)cccc2F)nc1-c1ccc(F)cc1F`, the “viability (% of control)” value was 89.9 (inactive). In the case of `CCN(CC)CCCCNc1nc2cc(Cl)c(Cl)cc2nc1-c1ccc(-c2cccs2)s1`, the IC50 (viability decrease) is reported as 23.5 µM (active). For `CC(C)n1c(C=C[C@H](O)C[C@H](O)CC(=O)O)c(-c2ccc(F)cc2)c2ccccc21`, the IC50 (viability decrease) was 1.05 µM (active). With `O=C(Nc1ccc(OC(F)(F)F)cc1)c1sccc1NCc1ccnc2ccccc12` the IC50 (viability decrease) was 20.9 µM (active). With `C[C@@H](O[C@H]1OCCN(Cc2n[nH]c(=O)[nH]2)[C@@H]1c1ccc(F)cc1)c1cc(C(F)(F)F)cc(C(F)(F)F)c1` the IC50 (viability decrease) was 16.6 µM (active).

Reference: PubChem BioAssay (NCATS)
